Laboratory results published in PubChem BioAssay (NCATS).
Inconclusive results are not listed. Active and inactive are the calls of the source. Unless noted, calls follow the shape of the dose curve; as a rule, active = well fitted cell-killing curve with a large enough effect; inconclusive = small, poorly fitted or top-dose-only effect, or effect the other way; inactive = flat fitted curve, though single readings scatter. Where a SMILES comes first, the peptide text is derived from it.

Assays:
JEG-3 = assay: Primary qHTS to identify gynecologic anti-cancer compounds using libraries of approved drugs and bioactive compounds (AID 1345084); details: Gynecologic cancer cell panel viability, ATPlite luminescence, 48 h; series mostly up to 57.5 µM; also: % is scaled to controls: 0 for no effect and ±100 for the full control effect; nearly all actives have a fitted effect of over 55% in size
Summary of the method: (§1)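 ATP-based viability (ATPlite), 1,000 cells/well, 16 h pre-incubation, 48 h compound at 37 C, 5% CO2, 15 min RT before read.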

OV90 = assay: as above; details: Gynecologic cancer cell panel viability, ATPlite luminescence, 48 h; series mostly up to 57.5 µM
Summary of the method: as §1

PA-1 = assay: as above; details: Gynecologic cancer cell panel viability, ATPlite luminescence, 48 h; series mostly up to 57.5 µM
Summary of the method: as §1

Tov-21-G = assay: as above; details: Gynecologic cancer cell panel viability, ATPlite luminescence, 48 h; series mostly up to 57.5 µM
Summary of the method: as §1

Tov112D = assay: as above; details: Gynecologic cancer cell panel viability, ATPlite luminescence, 48 h; series mostly up to 57.5 µM
Summary of the method: as §1

SKOV3 = assay: as above; details: Gynecologic cancer cell panel viability, ATPlite luminescence, 48 h; series mostly up to 57.5 µM
Summary of the method: as §1

[1] = biological target: Nuclear receptor subfamily 1 group I member 2 (Rattus norvegicus) (UniProt Q9R1A7); assay: qHTS assay for small molecule activators of the rat pregnane X receptor (rPXR) signaling pathway (AID 651751; call rule not given here; also: 0% is about no effect); details: rPXR reporter cells, luciferase (One-Glo), 24 h
Nuclear receptor subfamily 1 group I member 2 (Rattus norvegicus), sequence (Q9R1A7 whole entry, looked up): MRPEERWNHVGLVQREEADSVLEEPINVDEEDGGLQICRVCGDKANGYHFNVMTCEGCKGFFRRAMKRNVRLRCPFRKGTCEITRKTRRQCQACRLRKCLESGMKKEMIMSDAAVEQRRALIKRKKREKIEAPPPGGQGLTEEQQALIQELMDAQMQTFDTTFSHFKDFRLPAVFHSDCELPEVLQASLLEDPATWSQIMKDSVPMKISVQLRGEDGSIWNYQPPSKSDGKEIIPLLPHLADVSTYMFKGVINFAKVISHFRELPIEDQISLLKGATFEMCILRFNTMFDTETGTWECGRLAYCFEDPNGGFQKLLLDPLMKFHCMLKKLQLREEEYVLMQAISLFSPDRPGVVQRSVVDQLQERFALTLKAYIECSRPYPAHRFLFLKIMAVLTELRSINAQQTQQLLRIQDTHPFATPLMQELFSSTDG

[2] = qHTS assay for small molecule activators of the human pregnane X receptor (PXR) signaling pathway (AID 720659; call rule not given here; also: 0% is about no effect)

CC1CCC2(C(=O)OC3OC(COC4OC(CO)C(O)C(O)C4O)C(O)C(O)C3O)CCC3(C)C(=CCC4C5(C)CCC(O)C(C)(C(=O)O)C5CCC43C)C2C1(C)O (stereo not drawn)
inactive: activity change, negative = cytotoxicity (JEG-3) 10.5% [at 11.6 µM] | activity change, negative = cytotoxicity (OV90) 27% [at 11.6 µM] | activity change, negative = cytotoxicity (PA-1) -0.862% [at 11.6 µM] | activity change, negative = cytotoxicity (Tov-21-G) 6.67% [at 11.6 µM] | activity change, negative = cytotoxicity (Tov112D) -8.14% [at 11.6 µM]

O=C(O)C[C@H]1CCC(=O)[C@@H]1C/C=C\CCOC1OC(CO)C(O)C(O)C1O (stereo partly drawn)
inactive: Potency (JEG-3) | Potency (OV90) | Potency (PA-1) | Potency (Tov-21-G) | Potency (Tov112D)

CC1NC(=O)CNC(=O)C(C(C)C)NC(=O)C2CCCN2C(=O)C(C(C)C)NC(=O)C(Cc2c[nH]c3ccccc23)NC1=O (stereo not drawn) (cyclo(GAWVPV); configuration not given here)
inactive: Potency (JEG-3) | Potency (OV90) | Potency (PA-1) | Potency (Tov-21-G) | Potency (Tov112D)

COc1ccc(C(OC2OC(CO)C(O)C(O)C2O)C(C)O)cc1 (stereo not drawn)
inactive: Potency (JEG-3) | Potency (OV90) | Potency (PA-1) | Potency (Tov-21-G) | Potency (Tov112D)

CC(=O)O[C@@H]1[C@H](O[C@@H]2OC[C@](O)(CO)[C@H]2O)[C@@H](O[C@@H]2O[C@@H](C)[C@H](O)[C@@H](O)[C@H]2O)[C@H](OC(=O)[C@]23CCC(C)(C)C[C@H]2C2=CCC4[C@@]5(C)C[C@H](O)[C@H](O[C@@H]6O[C@H](C(=O)O)[C@@H](O)[C@H](O)[C@H]6O)[C@@](C)(C(=O)O)C5CC[C@@]4(C)[C@]2(C)CC3)O[C@@H]1C (stereo partly drawn)
inactive: activity change, negative = cytotoxicity (JEG-3) 0.39% [at 11.6 µM] | activity change, negative = cytotoxicity (OV90) 0.243% [at 11.6 µM] | activity change, negative = cytotoxicity (PA-1) -6.11% [at 11.6 µM] | activity change, negative = cytotoxicity (Tov-21-G) 1.94% [at 11.6 µM] | activity change, negative = cytotoxicity (Tov112D) 2.89% [at 11.6 µM]

C[C@@H]1O[C@@H](OC[C@H]2O[C@@H](OCC3CCC4CC3C4(C)C)[C@H](O)[C@@H](O)[C@@H]2O)[C@H](O)[C@H](O)[C@H]1O (stereo partly drawn)
inactive: Potency (JEG-3) | Potency (OV90) | Potency (PA-1) | Potency (Tov-21-G) | Potency (Tov112D)

CC/C=C/CC1=C(CCCCCCCC(=O)O)CCC1=O
inactive: Potency (JEG-3) | Potency (OV90) | Potency (PA-1) | Potency (Tov-21-G) | Potency (Tov112D)

COc1ccc(C(=O)O[C@H]2CC(C)=CC[C@@]3(C)[C@@H](OC(C)=O)C[C@@](O)(C(C)C)[C@H]23)cc1
inactive: Potency (JEG-3) | Potency (OV90) | Potency (PA-1) | Potency (Tov-21-G) | Potency (Tov112D)

C[C@@H]1O[C@@H](O[C@H]2[C@H](OC(=O)[C@]34CCC(C)(C)C[C@H]3C3=CCC5[C@@]6(C)C[C@H](O)[C@H](O[C@@H]7O[C@H](CO[C@@H]8OC[C@H](O)[C@H](O)[C@H]8O)[C@@H](O)[C@H](O)[C@H]7O)C(C)(C)C6CC[C@@]5(C)[C@]3(C)C[C@H]4O)OC[C@@H](O)[C@@H]2O)[C@H](O)[C@H](O[C@@H]2OC[C@](O)(CO)[C@H]2O)[C@H]1O[C@@H]1OC[C@H](O)[C@H](O[C@@H]2OC[C@@H](O)[C@H](O)[C@H]2O)[C@H]1O (stereo partly drawn)
inactive: activity change, negative = cytotoxicity (JEG-3) -3.85% [at 6.55 µM] | activity change, negative = cytotoxicity (OV90) -1.75% [at 6.55 µM] | activity change, negative = cytotoxicity (PA-1) 9.54% [at 6.55 µM] | activity change, negative = cytotoxicity (Tov-21-G) -3.09% [at 6.55 µM] | activity change, negative = cytotoxicity (Tov112D) 5.07% [at 6.55 µM]

CCCCN(CCCC)C(=O)CN1C[C@H](c2ccc3c(c2)OCO3)[C@@H](C(=O)O)[C@@H]1c1ccc(OC)cc1
inactive: Potency (JEG-3) | Potency (OV90) | Potency (PA-1) | Potency (Tov-21-G) | Potency (Tov112D)

C=C1CCC2C(C)(C)C(O)CCC2(C)C1CCC(C)CCOC(=O)CCC(=O)O (stereo not drawn)
inactive: Potency (JEG-3) | Potency (OV90) | Potency (PA-1) | Potency (Tov-21-G) | Potency (Tov112D)

C=C1CCC2C(C)(C)CC(=O)CC2(C)C1CCC(C)CCOC(C)=O (stereo not drawn)
inactive: Potency (JEG-3) | Potency (OV90) | Potency (PA-1) | Potency (Tov-21-G) | Potency (Tov112D)

Cc1coc2c1CC1OC1(C)CCC1OC1(C)C2 (stereo not drawn)
inactive: Potency (JEG-3) | Potency (OV90) | Potency (PA-1) | Potency (Tov-21-G) | Potency (Tov112D)

CC(C)=CCC/C(C)=C/CC/C(C)=C/CC[C@]1(C)CCc2cc(O)cc(C)c2O1
inactive: Potency (JEG-3) | Potency (OV90) | Potency (PA-1) | Potency (Tov-21-G) | Potency (Tov112D)

CC1CCC23COC(=O)C2=CC(O)CC3C1(C)CCC1=CC(=O)OC1O (stereo not drawn)
inactive: Potency (JEG-3) | Potency (OV90) | Potency (PA-1) | Potency (Tov-21-G) | Potency (Tov112D)

C=CC(C)(C)O[C@@H]1O[C@H](CO[C@@H]2OC[C@](O)(CO)[C@H]2O)[C@@H](O)[C@H](O)[C@H]1O
inactive: Potency (JEG-3) | Potency (OV90) | Potency (PA-1) | Potency (Tov-21-G) | Potency (Tov112D)

CC1=C2[C@@H]([C@H](C)CC[C@H]2/C=C(\C)C(=O)O)[C@H](O)C1
inactive: Potency (JEG-3) | Potency (OV90) | Potency (PA-1) | Potency (SKOV3) | Potency (Tov-21-G) | Potency (Tov112D) | max response [1] -1.26% | outcome [2]

O=C1[C@H](O[C@@H]2O[C@H](CO)[C@@H](O)[C@H](O)[C@H]2O)Oc2ccccc2N1O
inactive: Potency (JEG-3) | Potency (OV90) | Potency (PA-1) | Potency (Tov-21-G) | Potency (Tov112D)

Cc1cc(C)c(S(=O)(=O)N(Cc2ccc(-c3cccc(S(C)(=O)=O)c3)cc2)Cc2ccc(C(F)(F)F)o2)c(C)c1
inactive: Potency (JEG-3) | Potency (OV90) | Potency (PA-1) | Potency (Tov-21-G) | Potency (Tov112D)

O=C(c1ccc(F)cc1)C1CCN(CCn2c(=O)nc3n(c2=O)CCCC3)CC1
inactive: Potency (JEG-3) | Potency (OV90) | Potency (PA-1) | Potency (Tov-21-G) | Potency (Tov112D)

Cc1nnc(C(C)C)n1C1CC2CCC(C1)N2CC[C@H](NC(=O)C1CCC(F)(F)CC1)c1ccccc1 (stereo partly drawn)
inactive: Potency (JEG-3) | Potency (OV90) | Potency (PA-1) | Potency (Tov-21-G) | Potency (Tov112D)

O=S(=O)(NC1CCNCC1)c1cc(S(=O)(=O)c2ccccc2)ccc1C(F)(F)F
inactive: Potency (JEG-3) | Potency (OV90) | Potency (PA-1) | Potency (Tov-21-G) | Potency (Tov112D)
